# Reference: PubChem BioAssay (Tox21)
# Results filed as inconclusive are left out. Entries that show only a call come without a potency. Active and inactive are the calls of the source. Unless noted, the call rests on the fitted dose curve; in most records, active means well fitted cell-killing curve with a large enough effect in the repeat runs; inconclusive means weak or mixed curves, or effect the other way; inactive means no such curve, though single readings can be large or run the other way.
# Target: Peroxisome proliferator-activated receptor gamma (Homo sapiens) (UniProt P37231)
# Experiment: qHTS assay to identify small molecule antagonists of the peroxisome proliferator-activated receptor gamma (PPARg) signaling pathway (AID 743191; calls by dose curve; further: nearly all actives have a fitted effect of over 30% in size; further: potency means the concentration at half of the fitted maximal effect)
# Settings: HEK293H PPARg-UAS-bla, beta-lactamase ratio, antagonist, 17 h; series mostly up to 62.6 µM
# In short: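 Beta-lactamase reporter under UAS control in HEK293H PPARg-bla cells; compound treatment 17 h at 37C. Read-out: fluorescence intensity after 1 h room-temperature incubation with LiveBLAzer B/G FRET substrate.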
# Sequence of Peroxisome proliferator-activated receptor gamma (Homo sapiens) (P37231 whole entry, looked up): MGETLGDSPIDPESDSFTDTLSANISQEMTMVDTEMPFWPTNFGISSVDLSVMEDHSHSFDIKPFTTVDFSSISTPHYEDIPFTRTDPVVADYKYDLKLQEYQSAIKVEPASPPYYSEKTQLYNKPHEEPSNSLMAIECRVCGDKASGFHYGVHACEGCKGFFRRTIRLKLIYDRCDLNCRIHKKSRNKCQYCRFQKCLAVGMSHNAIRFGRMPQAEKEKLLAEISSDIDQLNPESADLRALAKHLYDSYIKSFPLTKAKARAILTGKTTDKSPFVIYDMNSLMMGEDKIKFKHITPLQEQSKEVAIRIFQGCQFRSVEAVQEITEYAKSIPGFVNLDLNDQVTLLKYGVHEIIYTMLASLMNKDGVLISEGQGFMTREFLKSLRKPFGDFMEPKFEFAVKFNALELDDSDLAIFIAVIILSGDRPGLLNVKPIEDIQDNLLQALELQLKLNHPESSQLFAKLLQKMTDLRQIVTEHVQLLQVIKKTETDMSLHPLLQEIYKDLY
row,SMILES,Potency
1,ClCCCN1CCN(c2cccc(Cl)c2)CC1,inactive
2,CC1=C(C(=O)O)N2C(=O)[C@@H](N)[C@H]2SC1,inactive
3,CC1(C(=O)Nc2ccc(O)c(Cl)c2Cl)CCCCC1,inactive
4,CCC(=O)C(CCN(C)C)(c1ccccc1)c1ccccc1,inactive
5,CN1CCC(N(Cc2ccccc2)c2ccccc2)CC1,inactive
6,Clc1ccccc1N1CCNCC1,inactive
7,COc1cccc(C(=O)NN(C(=O)c2cc(C)cc(C)c2)C(C)(C)C)c1C,inactive
8,CCOC(=O)C(c1c(O)c2ccccc2oc1=O)c1c(O)c2ccccc2oc1=O,7.5 µM (active)
9,O=C(CCN1CC1)OCC(CO)(COC(=O)CCN1CC1)COC(=O)CCN1CC1,inactive
10,Fc1cc(Br)ccc1CBr,inactive
11,CCOP(=S)(Oc1cnc(C(C)(C)C)nc1)OC(C)C (stereo not given),inactive
12,O=C(NCO)NCO,inactive

# Tested on: not listed separately
# Experiment: qHTS assay to identify small molecule antagonists of the peroxisome proliferator-activated receptor gamma (PPARg) signaling pathway - cell viability counter screen (AID 743194); further: nearly all actives have a fitted effect of over 55% in size
# Settings: PPARg-bla HEK293H viability, CellTiter-Glo luminescence, 17 h; Potency: co-treated with 50 nM rosiglitazone; series mostly up to 62.6 µM
# In short: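 Viability was measured as CellTiter-Glo luminescence in GeneBLAzer PPARg UAS-bla HEK293H cells. These cells had been exposed 17 h at 37 C to compounds together with rosiglitazone at 50 nM final, with the beta-lactamase readout taken in the same wells.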
row,SMILES,Potency
1,NC1=NC(=O)C(c2ccccc2)O1 (stereo not given),inactive
2,C[C@]12CC[C@H]3[C@@H](CCC4=CC(=O)CC[C@@]43C)[C@@H]1CC[C@@H]2C(=O)O,inactive
3,COP(=S)(OC)Oc1ccc(S(N)(=O)=O)cc1,inactive
4,CC1=C(C(=O)O)N2C(=O)[C@@H](N)[C@H]2SC1,inactive
5,CC1(C(=O)Nc2ccc(O)c(Cl)c2Cl)CCCCC1,inactive
6,CCC#N,inactive
7,CCC(=O)C(CCN(C)C)(c1ccccc1)c1ccccc1,inactive
8,CC(C=O)Cc1ccc2c(c1)OCO2 (stereo not given),inactive
9,Clc1ccccc1N1CCNCC1,inactive
10,CC(C(O)c1ccccc1)N(C)C/C=C/c1ccccc1 (stereo not given),inactive
11,CN1C[C@@H](NS(=O)(=O)N(C)C)C[C@@H]2c3cccc4c3c(cn4C)C[C@H]21,inactive
12,CC1CCC(=O)O1 (stereo not given),inactive
13,Cc1coc2c1CCC(C)C2 (stereo not given),inactive
14,CC1COC2(c3ccccc3Cl)c3cc(Cl)ccc3NC(=O)CN12 (stereo not given),inactive
15,CCOC(=O)C1(c2ccccc2)CCN(CCc2ccc(N)cc2)CC1,inactive
16,CC(C(=O)c1ccccc1)N(C)C (stereo not given),inactive
17,CC(C)(C)NCC(O)c1cc(Cl)c(N)c(Cl)c1 (stereo not given),inactive
18,Fc1ccc(C2(Cn3cncn3)OC2c2ccccc2Cl)cc1 (stereo not given),inactive
19,CCNc1nc(NC(C)C)nc(OC)n1,inactive
20,Nc1c(Br)cc([N+](=O)[O-])cc1[N+](=O)[O-],inactive
21,O=C1OC(CCN2CCCCC2)OC1(c1ccccc1)c1ccccc1 (stereo not given),inactive
22,O=C(NCO)NCO,inactive
23,O=C1CN2CCOC2(c2ccccc2Cl)c2cc(Cl)ccc2N1 (stereo not given),inactive
